Measured potencies and affinities stand elsewhere. Records with an inconclusive call do not appear. The source made the active and inactive calls.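 How the source made its calls: active means in every test run, a fitted half-maximal concentration for signal decrease at or below twice the highest tested concentration; inconclusive means runs disagree, flat 30 to 70% decrease, or poor fit; inactive means the rest.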

The experiment is described as follows: miR-122 activators in hepatoma reporter cells, dose response, cell-based, Huh7 psiCHECK-miR122, Renilla luciferase, cherry-picked (AID 651956).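 Further: Renilla luciferase from a miR-122 sensor reporter so lower signal means miR-122 activation.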 To be noted: 48 h; series mostly up to 35 µM.
For the compound `C/C=C/c1ccc([C@@H]2[C@@H](CO)N(S(C)(=O)=O)[C@H]2CN(C)C(=O)CC)cc1`, the compound was classed as inactive. As for `FC(F)(F)c1cnc(N2CCCN(C(=S)Nc3ccccc3)CC2)c(Cl)c1`, the compound was classed as inactive. The entry for `CN1C(=O)c2cc(NC(=O)c3ccno3)ccc2OC[C@H]2O[C@@H](CC(=O)NCC3CC3)CC[C@@H]21` is “inactive”; for `CO[C@@H]1CN(C)C(=O)c2ccc(NS(=O)(=O)c3cccc(F)c3)cc2OC[C@@H](C)NC[C@H]1C` it is “inactive”; for `CCCNC(=O)Nc1ccc2c(c1)C(=O)N(C)[C@@H]1CC[C@@H](CC(=O)NCC3CCCCC3)O[C@@H]1CO2` it is “inactive”. For the compound `COc1ccc(CC(NC(C)=O)C(=O)N2CCN(C(=O)N(C(C)C)C(C)C)CC2)cc1` (configuration not stated), the call was inactive. The entry for `CNC(=O)C[C@@H]1CC[C@@H]2[C@@H](COc3ccc(NC(=O)NC(C)C)cc3C(=O)N2C)O1` is “inactive”; for `CCN(C[C@H]1N[C@@H](CO)[C@@H]1c1ccc(C2=CCCC2)cc1)C(=O)c1ccncc1` it is “inactive”; for `O=C(Nc1ncc(Cc2cccc(C(F)(F)F)c2)s1)c1ccc(-c2cccc([N+](=O)[O-])c2)o1` it is “inactive”. The entry for `O=C(NC[C@@H]1[C@@H](c2ccccc2)[C@H](CO)N1C(=O)C1CCC1)NC1CCCC1` is “inactive”.

Consider `CO[C@@H]1CN(C)C(=O)c2ccc(NS(C)(=O)=O)cc2OC[C@H](C)N(C(=O)CN(C)C)C[C@@H]1C`, for which the compound was classed as inactive. Turning to `CN1C(=O)c2cc(NC(=O)C3CC3)ccc2OC[C@@H]2O[C@H](CC(=O)NCCN3CCCC3)CC[C@H]21`, the compound was classed as inactive. With `CC(=O)N1[C@H](CO)[C@@H](c2ccccc2)[C@H]1CN(C(=O)NC(C)C)C1CCCC1` the entry was “inactive”. Turning to `CCCNC(=O)C[C@H]1CC[C@H]2[C@@H](COc3ccc(NC(=O)c4cc(F)cc(F)c4)cc3C(=O)N2C)O1`, the compound was classed as inactive. With `O=CN1CCN(C(=O)c2ccccc2F)CC1` the entry was “inactive”; with `CN(C)CCCN(C(=O)CCc1ccccc1)c1nc2ccc(Br)cc2s1`, “inactive”; with `COc1ccc2[nH]c(=O)c(COC(=O)c3ccco3)cc2c1`, “inactive”. With `CCOC(=O)c1nc(C)n(-c2ccc(Cl)cc2Cl)n1` the entry was “inactive”; with `O=C(C1CCOCC1)N1C[C@H]2[C@@H](c3ccccc31)[C@@H](CO)N2Cc1ccccc1`, “inactive”. Turning to `C[C@H]1CN([C@@H](C)CO)S(=O)(=O)c2ccc(C#Cc3ccccc3F)cc2O[C@@H]1CN(C)C(=O)c1ccc2c(c1)OCO2`, the result was inactive.

Consider `Cc1cc(C(=O)Nc2ccc3c(c2)C(=O)N(C)[C@@H]2CC[C@@H](CC(=O)N[C@H](C)c4ccccc4)O[C@H]2CO3)no1`, for which the result was inactive. With `COCC(=O)Nc1ccc2c(c1)C(=O)N(C)[C@H]1CC[C@@H](CC(=O)NC3CCCC3)O[C@H]1CO2` the entry was “inactive”; with `COC(=O)C[C@H]1CC[C@H]2[C@H](COc3ccc(NC(=O)c4cscn4)cc3C(=O)N2C)O1`, “inactive”; with `O=C(CC(F)(F)F)N1C[C@@H]2[C@H](c3ccccc31)[C@@H](CO)N2C(=O)C1CCCC1`, “inactive”. As for `COCC(=O)N1[C@@H](CO)[C@@H]2c3ccccc3N(C(=O)C3CC3)C[C@@H]21`, the outcome was inactive. On to `Cc1cc(C)cc(NC(=O)Nc2ccc3c(c2)C(=O)N(C)[C@@H]2CC[C@H](CC(=O)O)O[C@@H]2CO3)c1`, for which the compound was classed as inactive. With `C[C@H]1CN([C@@H](C)CO)S(=O)(=O)c2ccc(C#CC3CCCCC3)cc2O[C@@H]1CN(C)C` the entry was “inactive”.

These data come from PubChem BioAssay AID651956 (Broad Institute, 2012).
